Bim-Mcl-1: inhibitors of Bim peptide binding to Mcl-1, primary screen, biochemical, bead-based flow cytometry, multiplex. inhibition, % at 10 µM. Induced myeloid leukemia cell differentiation protein Mcl-1 (Homo sapiens), Q07820. AID 1009, 2008. Bim peptide-Mcl-1 binding. hit rate 0.1% among 190,000; in the data active = inhibition above about 40%
Target sequence (Q07820 whole entry, looked up): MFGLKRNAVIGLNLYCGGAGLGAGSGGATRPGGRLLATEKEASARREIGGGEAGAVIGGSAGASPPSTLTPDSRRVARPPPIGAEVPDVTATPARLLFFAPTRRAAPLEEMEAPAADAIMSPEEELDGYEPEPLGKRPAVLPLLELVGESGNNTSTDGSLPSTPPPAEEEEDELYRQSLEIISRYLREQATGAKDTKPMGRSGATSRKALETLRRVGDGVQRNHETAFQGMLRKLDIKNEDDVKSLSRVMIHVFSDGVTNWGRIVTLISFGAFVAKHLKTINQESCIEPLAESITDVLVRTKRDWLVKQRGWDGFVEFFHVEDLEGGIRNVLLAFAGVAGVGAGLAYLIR
Mcl1-Bid inh: Mcl-1/Bid binding inhibitors, primary screen, biochemical, TR-FRET, 1536-well. TR-FRET Mcl-1/Bid-Dy647 peptide binding. inhibition, % at 21.7 µM. hit rate 0.97% among 220,000. Induced myeloid leukemia cell differentiation protein Mcl-1 (Homo sapiens), Q07820. AID 1021, 2008;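 active = compounds that cut the binding signal by more than half at the single screening dose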;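 also: His-tagged Mcl-1 with europium anti-His antibody binding Bid BH3 peptide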
TLR4 MyD88 comp: inhibitors of TLR4-MyD88 association in cells, primary screen, cell-based, HeLa CL3-4, BLA complementation, FRET ratio | HeLa CL3-4 TLR4/MyD88 BLA complementation | Toll-like receptor 4 (Homo sapiens) + Myeloid differentiation primary response protein … | hit rate 0.18% among 200,000 | inhibition, % at 8.4 µM; in the data active = inhibition above about 25%
Mcl1-Noxa inh: Mcl-1/Noxa binding inhibitors, primary screen, biochemical, TR-FRET, 1536-well; Induced myeloid leukemia cell differentiation protein Mcl-1 (Homo sapiens), Q07820; TR-FRET Mcl-1/Noxa peptide binding, 2 h; inhibition, % at 21.7 µM; hit rate 1.5% among 220,000;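 active = compounds that cut the protein-peptide binding signal by more than 50% relative to plate controls in a single-dose test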;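 also: His-tagged Mcl-1 with rhodamine Noxa BH3 peptide and terbium anti-His antibody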
NOD2 RIPK2 PPI: NOD2-RIPK2 binding disruptors in cells, primary screen, fluorescence, CHO cells, BLA complementation; Receptor-interacting serine/threonine-protein kinase 2 (Homo sapiens), O43353; CCF4 ratio; inhibition, % at 4.98 µM; hit rate 0.38% among 360,000; in the data active = inhibition above about 21%
TLR9-MyD88 block: inhibitors of TLR9-MyD88 association in cells, primary screen, cell-based, CHO, BLA complementation, fluorescence. inhibition, % at 4.98 µM. AID 504734, 2011. hit rate 0.21% among 340,000. Toll-like receptor 9 (Homo sapiens) + Myeloid differentiation primary response protein …. CCF4 FRET ratio;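 active = inhibition above the mean over all tested compounds plus 3 SD, cut at about 21% in these data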
A number is an active result; i = inactive; nt = no result given. An excerpt weighted towards active compounds, which were near 1.8% of everything screened.

SMILES | Bim-Mcl-1 | Mcl1-Bid inh | TLR4 MyD88 comp | Mcl1-Noxa inh | NOD2 RIPK2 PPI | TLR9-MyD88 block
CCc1cccc(NC(=O)CCS(=O)(=O)c2ccc(Br)cc2)c1 | nt | nt | nt | nt | i | i
Cc1ccc(CSc2nnc(SCC(=O)N/N=C/c3c[nH]c4ccccc34)s2)cc1 | i | 90 | i | 76 | i | i
O=C(N/N=C/c1c(O)n(Cc2ccccc2)c(=O)c2ccccc12)c1cccnc1 | i | i | i | i | i | i
Cc1ccc(CN2C(=O)N/C(=C\c3ccc(-c4ccc(C(=O)O)cc4C)o3)C2=O)cc1 | nt | i | nt | 57 | i | i
O=C(O)c1ccc(-c2ccc(/C=C3\NC(=O)N(Cc4ccc(Cl)cc4)C3=O)o2)cc1 | nt | i | nt | 61 | i | i
O=C(Nc1ccc(N2CCCC2)cc1)c1ccc(Br)o1 | i | i | i | 94 | i | i
CCCN1CCc2c(sc(NC(=O)Cc3ccc(F)cc3)c2C(N)=O)C1 | nt | nt | nt | nt | i | i
COc1cccc(-c2cnc(C(O)c3c(C)ccc4ccccc34)[nH]2)c1 (stereo not drawn) | nt | nt | nt | nt | i | nt
CSc1ncccc1C(=O)Nc1cc(Cl)ccc1N1CCOCC1 | nt | nt | nt | nt | i | i
Cc1ccc(C)c(S(=O)(=O)ON2C(=O)c3ccccc3C2=O)c1 | i | i | i | 60 | i | i
O=[N+]([O-])c1cc(CN2CCCC2)c2cccnc2c1O | i | i | i | 75 | i | i
Cc1cccc(Nc2cc(C)c3c(O)cccc3n2)c1C | i | i | i | 53 | i | i
CC1=C(C#N)c2nc(N)c(C#N)c(C)c2/C1=C\c1ccc(OCC(=O)O)c(Cl)c1 | nt | i | nt | 57 | i | i
CCN(CC)C(=O)c1sc2nc(N3CCOCC3)c3c(c2c1N)CCCC3 | i | i | i | 59 | i | i
O=C1/C(=C\c2ccccn2)SC(=S)N1c1ccc(S(=O)(=O)Nc2nccs2)cc1 | nt | i | nt | 82.2 | i | i
O=C1CC(c2ccc(Cl)cc2)c2c(O)cc(O)cc2O1 (stereo not drawn) | nt | nt | nt | nt | i | i
CNc1ccc([N+](=O)[O-])cc1-c1nc2ccccc2[nH]c1=O | nt | i | nt | 65 | i | i
O=C(NNc1c2ccccc2nc2ccccc12)c1ccc(Cl)cc1 | nt | nt | nt | nt | i | i
O=C(Cc1cccs1)Nc1ccc(-c2nnn(CC(=O)N3CCOCC3)n2)cc1 | i | i | i | 56 | nt | nt
COc1ccccc1-c1nnc(NC(=O)c2ccc3c(c2)OCO3)s1 | i | 62.6 | i | i | i | i
Clc1ccc(-c2ncc3ccccn23)cc1 | i | i | i | i | i | i
Cc1ccc(N=Cc2c(O)c3ccccc3n(C)c2=O)cc1 | nt | nt | nt | nt | i | i
OCCCNc1c2ccccc2nc2ccccc12 | nt | nt | nt | nt | i | i
C/C(=N/NS(=O)(=O)c1ccc(Br)cc1)c1cccc(NC(=O)C2CC2)c1 | nt | nt | nt | nt | i | i
CCn1c(SC(C)C(=O)O)nc2sc3c(c2c1=O)CCC3 (stereo not drawn) | i | i | i | 67 | i | i
SMILES | Bim-Mcl-1 | Mcl1-Bid inh | TLR4 MyD88 comp | Mcl1-Noxa inh | NOD2 RIPK2 PPI | TLR9-MyD88 block
COc1ccc(Nc2ncc(C(=O)N3CCN(c4ccc(F)cc4)CC3)c3ccccc23)cc1 | i | 99 | i | i | i | i
COc1ccccc1NS(=O)(=O)c1ccc(C(=O)OCC(=O)NCc2ccco2)cc1 | i | i | i | 54.9 | i | i
COc1ccc(N2CCN(C(=O)c3ccc4c(c3)OCO4)CC2)cc1 | i | 86 | i | i | i | i
O=C(CN(Cc1ccc(Br)cc1)S(=O)(=O)c1ccccc1)NCc1cccnc1 | nt | nt | nt | nt | i | i
CS(=O)(=O)N1CCN(Cc2ccc(C(F)(F)F)cc2)CC1 | i | 52 | i | i | i | i
Cc1ccc(C(=O)O)cc1-c1ccc(/C=C2/NC(=O)N(c3ccccc3)C2=O)o1 | i | i | i | 70 | i | i
c1cncc(-c2nc(NCc3ccco3)c3ccccc3n2)c1 | i | 53 | i | 51 | i | i
CCOC(=O)N1CCC(NC(=O)c2ccc3c(c2)N=C(CC)c2cc(C)ccc2S3)CC1 | nt | nt | nt | nt | i | i
O=C(CN1CCN(c2ccccn2)CC1)N1c2ccccc2CCc2ccccc21 | i | 55 | i | i | i | i
COc1ccc(-c2cc(C(=O)Nc3ccc(Br)cc3)no2)cc1 | nt | nt | nt | nt | i | i
COc1cc(/C=N/Nc2nn3cnnc3c3ccccc23)ccc1O | i | i | i | 68 | i | i
Cc1cc(SCC(=O)NCC(c2cccs2)N2CCOCC2)c(C)cc1Br (stereo not drawn) | nt | nt | nt | nt | i | i
O=C(CCC(=O)N1CCOc2ccc(Cl)cc21)NCCCN1CCC(Cc2ccccc2)CC1 | nt | nt | nt | nt | i | i
Cc1occc1C(=O)N=Nc1c(O)[nH]c2ccc(Br)cc12 | i | i | i | 51 | nt | nt
C[C@@H]1C(=O)N(c2ccccc2)[C@@H]1c1ccncc1 | nt | nt | nt | nt | i | i
OC(c1ccccc1)(c1nc(-c2ccccc2)cs1)C(F)(F)F (stereo not drawn) | nt | nt | nt | nt | i | nt
CCc1nc2ccc(C(=O)NCCc3ccco3)cc2nc1CC | nt | nt | nt | nt | i | i
Cc1cccc(C(=O)N[C@H](C(=O)OCc2cc(=O)n3c(n2)sc2ccccc23)C(C)C)c1 | i | i | i | 69 | i | i
O=c1cc(/N=C/c2coc3c(ccc4ccccc43)c2=O)[nH]c(=S)[nH]1 | i | i | i | 74 | i | i
O=C(O)c1cc(-c2cc3ccccc3o2)nn1-c1ccccc1 | i | i | i | i | i | i
COc1ccc(/C=C2\CCC(C3CCCC3)C2=O)c(OC)c1 (stereo not drawn) | nt | nt | nt | nt | i | i
CCN(CC)c1ccc(NC(=O)Nc2cccc(C(C)=O)c2)cc1 | i | i | i | 86 | i | i
O=c1cc(O)c2sc(Nc3ccc(Cl)c(F)c3)nc2[nH]1 | nt | i | nt | 51 | i | i
CCCCN(C)CCN1C(=O)C2C(C(=O)Nc3cccc(OC)c3)C3C=CC2(O3)C1C(=O)NC1CCCCC1C (stereo not drawn) | nt | nt | nt | nt | i | i
O=C(Nc1cccc(F)c1)c1cc(S(=O)(=O)NCCC2=CCCCC2)ccc1F | i | i | i | i | i | i

Screens from PubChem.
